Screening results from PubChem BioAssay.
Only some compounds are listed: those with a hit (about 5% of all), similar ones and a draw of the others.
AHR activator – human AHR activation. P35869. AHR-responsive luciferase reporter cells, luminescence. activation, % at 5 µM. 320,000 tested, 2.5% active; in the data active = activation above about 47%;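 note: 0% = vehicle wells and 100% = reference agonist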
EBI2 antag – EBI2 (human) antagonism; EBI2 beta-arrestin recruitment, luminescence, 7a,25-OHC stimulated; inhibition, % at 5 µM; 360,000 tested, 0.81% active; AID 651636; in the data active = inhibition above about 38%;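 note: enzyme fragment complementation signal reports receptor beta-arrestin coupling in cells; 0% = agonist plus DMSO wells and 100% = wells without agonist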
SENP7 block – inhibitors of human SENP7 protease. 330,000 tested, 1.5% active. Q9BQF6. inhibition, % at 5 µM. recombinant SENP7, Z-RLRGG-aminoluciferin luminescence, 40 min. AID 434973;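 active = inhibition above about 50% at the single test dose, limit read from the data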;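 note: plate controls were DMSO with enzyme for no effect and no enzyme buffer wells for full effect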
SENP6 inh – inhibitors of human SENP6 protease | Q9GZR1 | inhibition, % at 10 µM | Recombinant SENP6 catalytic domain, aminoluciferin luminescence | 330,000 tested, 1.8% active | AID 2599;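 active = inhibition above about 50% at the single tested dose, limit read from the data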;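 note: plate controls were DMSO wells with enzyme for no effect and DMSO wells lacking enzyme for full effect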
Target sequence (Q9GZR1 628-1112 limits assumed): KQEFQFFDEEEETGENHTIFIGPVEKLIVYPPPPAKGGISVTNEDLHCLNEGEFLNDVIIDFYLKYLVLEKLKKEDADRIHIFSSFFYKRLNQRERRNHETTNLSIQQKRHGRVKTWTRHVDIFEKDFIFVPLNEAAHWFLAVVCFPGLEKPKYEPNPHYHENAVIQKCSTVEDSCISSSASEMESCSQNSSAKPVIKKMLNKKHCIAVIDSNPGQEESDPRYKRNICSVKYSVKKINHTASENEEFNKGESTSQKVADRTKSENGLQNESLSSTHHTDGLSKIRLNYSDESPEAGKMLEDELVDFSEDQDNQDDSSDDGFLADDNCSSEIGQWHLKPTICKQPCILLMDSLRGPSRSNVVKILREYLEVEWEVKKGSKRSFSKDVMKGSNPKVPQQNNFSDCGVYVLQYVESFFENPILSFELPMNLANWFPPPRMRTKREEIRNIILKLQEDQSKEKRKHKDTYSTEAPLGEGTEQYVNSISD
SENP8 block-1 – inhibitors of human SENP8 protease; Q96LD8; recombinant SENP8, Nedd8 substrate fluorescence; inhibition, % at 20 µM; 360,000 tested, 0.64% active; in the data active = inhibition mostly above about 40%, no sharp cut-off; inactive = mostly below about 27%
SENP8 block-2 – inhibitors of human SENP8 protease; Q96LD8; purified SENP8, Z-RLRGG-aminoluciferin cleavage, luminescence; 330,000 tested, 1.2% active; inhibition, % at 10 µM; AID 2540; in the data active = inhibition above about 50%
SENP8 conf – confirmation of human SENP8 protease inhibitors; Recombinant SENP8, Z-RLRGG-aminoluciferin luminescence, 60 min; shares compounds with SENP7 block; AID 488912; 6,200 tested, 40% active; inhibition, % at 12.5 µM;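 active = mean inhibition across replicates above about 50%, limit read from the data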
SENP6 confirm – human SENP6 inhibition, confirmed. shares compounds with SENP7 block. recombinant SENP6, Z-RLRGG-aminoluciferin luminescence. inhibition, % at 12.5 µM. 6,200 tested, 58% active
SENP7 conf – confirmation of human SENP7 protease inhibitors | inhibition, % at 12.5 µM | AID 488917 | 6,200 tested, 69% active | recombinant SENP7, Z-RLRGG-aminoluciferin luminescence, 40 min | shares compounds with SENP7 block
Casp3 SENP sel – selectivity test for SENP inhibitors: human caspase-3 inhibition; shares compounds with SENP7 block; inhibition, % at 12.5 µM; 6,200 tested, 60% active; AID 488918; purified caspase-3, Z-DEVD-aminoluciferin luminescence, 60 min;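 active = mean inhibition above about 50%, limit read from the data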;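 note: plate controls were enzyme with DMSO for no effect and wells without caspase-3 for full effect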
Target sequence (P42574 28-227 limits assumed): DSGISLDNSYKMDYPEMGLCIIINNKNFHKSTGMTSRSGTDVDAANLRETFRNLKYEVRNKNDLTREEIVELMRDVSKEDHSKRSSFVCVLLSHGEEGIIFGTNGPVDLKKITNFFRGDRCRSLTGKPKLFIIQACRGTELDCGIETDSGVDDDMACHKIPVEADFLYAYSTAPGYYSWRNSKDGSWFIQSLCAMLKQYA
Luc interf – counter-screen for SENP inhibitors: luminescence interference; Pre-incubated SENP8/Z-RLRGG-aminoluciferin, luciferase luminescence interference; AID 488919; inhibition, % at 12.5 µM; 6,200 tested, 39% active; shares compounds with SENP7 block;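 active = mean inhibition above about 50% when retested at one dose, limit read from the data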;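 note: plate controls were DMSO wells with completed reaction for no effect and substrate without enzyme for full effect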
An asterisk follows results filed as active.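 Rule for the calls, unless noted: active = mean inhibition above about 50% in the one-dose retest (limit read from the data); inactive = the rest.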

How did CC(=O)Nc1ccc(N=Nc2c(C)[nH]n(C(N)=S)c2=O)cc1 do in these assays?
AHR activator: 4.8; EBI2 antag: -7.7; SENP7 block: 67.4*; SENP6 inh: 52.8*; SENP8 block-1: 8.3; SENP8 block-2: 69.7*; SENP8 conf: 63.7*; SENP6 confirm: 65.9*; SENP7 conf: 92.6*; Casp3 SENP sel: 92.1*; Luc interf: 38.9

How did CSc1nc(O)c(N=Nc2ccc(F)cc2F)c(=O)[nH]1 do in these assays?
AHR activator: 2.2; EBI2 antag: -9.6; SENP7 block: 87.0*; SENP6 inh: 91.1*; SENP8 block-1: 16.3; SENP8 block-2: 81.3*; SENP8 conf: 83.2*; SENP6 confirm: 86.4*; SENP7 conf: 95.7*; Casp3 SENP sel: 93.1*; Luc interf: 53.3*

Results for Cc1ccc(NC(=O)CC2C(=O)NC3CCCCC3N2C(=O)c2ccc(F)cc2)cc1C (configuration not stated) ?
AHR activator: 0.9; EBI2 antag: 3.7; SENP7 block: 11.0; SENP6 inh: 54.3*; SENP8 block-1: 7.0; SENP8 block-2: 2.8; SENP8 conf: 11.3; SENP6 confirm: 7.9; SENP7 conf: 9.8; Casp3 SENP sel: 4.8; Luc interf: 6.2

How did O=C(Nc1ccc(F)cc1)Nc1ccc(NC(=O)c2ccccc2O)cc1 do in these assays?
AHR activator: -2.3; EBI2 antag: -2.7; SENP7 block: -4.9; SENP6 inh: 1.0; SENP8 block-1: -20.0; SENP8 block-2: 1.5

What do the screens show for `CCN(c1ccccc1)S(=O)(=O)c1cc(C(=O)Nc2cccc(Cl)c2)ccc1F`?
AHR activator: 1.6; EBI2 antag: 23.5; SENP7 block: 10.5; SENP6 inh: 14.6; SENP8 block-1: 7.2; SENP8 block-2: 4.2

How did COc1cc(OC)c(OC)cc1CN1CCN(Cc2ccco2)CC1 do in these assays?
AHR activator: -2.4; EBI2 antag: -20.9; SENP7 block: 4.6; SENP6 inh: 21.0; SENP8 block-1: -6.9; SENP8 block-2: 24.3

Results for CN(C)c1ccc(C(=O)c2ccccc2)cc1 ?
AHR activator: 2.1; EBI2 antag: 1.2; SENP7 block: 10.3; SENP6 inh: 20.7; SENP8 block-1: -28.0; SENP8 block-2: 8.8

Results for COc1cccc(/C=N/n2c(N)c(S(=O)(=O)c3cccs3)c3nc4ccccc4nc32)c1 ?
AHR activator: -7.6; EBI2 antag: 5.0; SENP7 block: -1.3; SENP6 inh: -4.5; SENP8 block-1: -272.3; SENP8 block-2: -2.9

How did O=C(Nc1ncccc1Cl)c1cc2ccccc2o1 do in these assays?
AHR activator: 12.8; EBI2 antag: -3.8; SENP7 block: 64.1*; SENP6 inh: 62.5*; SENP8 block-1: 5.9; SENP8 block-2: 41.5; SENP8 conf: 68.3*; SENP6 confirm: 73.3*; SENP7 conf: 92.0*; Casp3 SENP sel: 82.9*; Luc interf: 28.2

What do the screens show for `O=C(CCCSc1ccc(Cl)cc1)Nc1cc(S(=O)(=O)N2CCOCC2)ccc1O`?
AHR activator: 1.2; EBI2 antag: 20.0; SENP7 block: -0.9; SENP6 inh: -15.5; SENP8 block-1: 11.0; SENP8 block-2: 9.7

What do the screens show for `COc1cccc2sc3ccc(C#CC4(O)CCCCC4)cc3c(=O)c12`?
AHR activator: -5.7; EBI2 antag: 10.2; SENP7 block: 87.8*; SENP6 inh: 93.1*; SENP8 block-1: -320.5; SENP8 block-2: 89.4*; SENP8 conf: 90.9*; SENP6 confirm: 95.1*; SENP7 conf: 99.6*; Casp3 SENP sel: 81.8*; Luc interf: 46.2

Results for CCc1ccc(NC(=O)CNCc2ccc(OC)c(OC)c2)cc1 ?
AHR activator: 3.4; EBI2 antag: 3.2; SENP7 block: 7.1; SENP6 inh: 9.2; SENP8 block-1: 17.2; SENP8 block-2: 0.4

What do the screens show for `COc1ccc(-n2nc3cc(C)c(N)cc3n2)cc1Cl`?
AHR activator: 25.6; EBI2 antag: -16.0; SENP7 block: 5.4; SENP6 inh: 48.2; SENP8 block-1: -326.2; SENP8 block-2: 24.4

What do the screens show for `Cc1ccccc1-c1noc(-c2ccccc2F)n1`?
AHR activator: 6.5; EBI2 antag: 4.4; SENP7 block: 95.8*; SENP6 inh: 83.7*; SENP8 block-1: 19.1; SENP8 block-2: 89.7*; SENP8 conf: 78.5*; SENP6 confirm: 77.5*; SENP7 conf: 94.1*; Casp3 SENP sel: 81.2*; Luc interf: 61.2*

What do the screens show for `Cc1cc(C)n2nc(SCc3cccc(F)c3)nc2n1`?
AHR activator: -2.9; EBI2 antag: -19.7; SENP7 block: -3.6; SENP6 inh: -0.2; SENP8 block-1: 2.8; SENP8 block-2: -11.2

Results for COc1cccc(C(=O)Cn2c(=N)n(C)c3ccccc32)c1 ?
AHR activator: 51.7*; EBI2 antag: 4.5; SENP7 block: 14.3; SENP6 inh: 64.2*; SENP8 block-1: 2.3; SENP8 block-2: 42.6; SENP8 conf: 11.6; SENP6 confirm: 4.4; SENP7 conf: 3.4; Casp3 SENP sel: 21.9; Luc interf: 44.9

How did C(#Cc1ccc2c(c1)COc1c3ccccc3nn1-2)c1ccccc1 do in these assays?
AHR activator: 23.5; EBI2 antag: 18.9; SENP7 block: 61.4*; SENP6 inh: 76.4*; SENP8 block-1: -84.0; SENP8 block-2: 73.8*; SENP8 conf: 26.2; SENP6 confirm: 30.8; SENP7 conf: 56.6*; Casp3 SENP sel: 40.9; Luc interf: 49.4

What do the screens show for `CC1OC(c2ccccc2)OC2COC(c3ccccc3)OC12` (configuration not stated)?
EBI2 antag: -4.8; SENP8 block-1: 1.7

What do the screens show for `Cc1[nH]n(C(N)=S)c(=O)c1N=Nc1ccc2ccccc2c1`?
EBI2 antag: -0.4; SENP8 block-1: 6.2
